From PubChem BioAssay (NCATS) come the findings set out here.

Inconclusive results are not listed. The source made the active and inactive calls. Unless noted, calls come from the whole dose curve; as a rule, active = well fitted curve in the direction sought with a large enough effect; inconclusive = small, poorly fitted or top-dose-only effect, or another doubt; inactive = no such curve, though single readings can be large; an effect the other way counts as inactive or inconclusive. Where only a bound is given, the exact number is not on record here.

Test [1] in a line: AP1 Signaling Pathway (AID 357; active = well fitted curve in either direction with a large enough effect, not every such curve was filed as active;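 note: ME-180 reporter cells stimulated with EGF at its EC50 level; % is set by controls: 0 for no effect and ±100 for the full control effect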). The procedure, abridged: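 First, ME-180 AP-1-bla cells were cultured overnight at 37 °C in low-serum Opti-MEM. Next, titrated compounds with EC50 EGF were incubated 5 hours. Finally, CCF4 was added for 2.5 hours and the 460/530 nm ratio recorded.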
The nature of test [2]: Stat Signaling Pathway (AID 446; active = well fitted curve in either direction with a large enough effect, not every such curve was filed as active;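 note: ME-180 cervical cancer cells given 40 pM IL-6 alongside compound; SIE-controlled beta-lactamase reporter measured as 460/530 nm FRET emission ratio; % is set by controls: 0 for no effect and ±100 for the full control effect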). The procedure, abridged: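 Overnight-plated ME-180 cells bearing a STAT Inducible Element beta-lactamase reporter; 5 h co-exposure to compound and 40 pM IL-6; values normalized to 300 pM IL-6 and 125 nM JAK inhibitor controls.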
Test [3] concerns the target Glucocorticoid receptor (Homo sapiens) (UniProt P04150). In words: GR-GFP Redistribution (AID 450;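 active = compounds whose dose series gives a full or clear partial fitted curve of increased nuclear translocation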; note: potency is the fitted concentration of half-maximal effect). Conditions: U2OS GR-GFP nuclear translocation, laser cytometry, 2 h.
The target is the same in test [4]. In words: GR-EFC Redistribution (AID 451; calls by dose curve; note: potency is the fitted concentration of half-maximal effect). Conditions: CHO-K1 GR-EFC translocation, beta-gal luminescence, 2 h. The procedure, abridged: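 CHO-K1 cells expressing nuclear EA and GR-ED fragments of b-gal; compounds titrated up to 46 uM final, 2 h at 37 C. GR nuclear translocation read as complemented b-gal luminescence after 1 h RT detection.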
Test [5] addresses Mitogen-activated protein kinase 10 (Mus musculus) (UniProt Q61831). In words: JNK3 AlphaScreen Assay (AID 530; active = well fitted curve in either direction with a large enough effect, not every such curve was filed as active;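 note: kinase came from lysate of stimulated human HepG2 cells; signal reports phosphorylation of biotinylated GST-cJun 1-79 at Ser73 with 10 µM ATP; % is set by controls: 0 for no effect and ±100 for the full control effect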). Put shortly: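 HepG2 lysate (IL-1b/TNFa pre-activated) + biotin-GST-cJun 1-79 + anti-pSer73 cJun; cpd titration, 15 min RT; ATP 10 uM start; Tris pH 7.6, MgCl2, DTT, vanadate; beads in EDTA buffer; AlphaScreen.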
In test [6] the target is 3',5'-cyclic-AMP phosphodiesterase 4B (Homo sapiens) (UniProt Q07343). In words: qHTS Assay for Inhibitors of PDE-IV (AID 607; active = well fitted activation curve with a large enough effect in the main read-out, with a control signal flat, not every such curve was filed as active; note: % of control where 0% means no effect). Put shortly: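 Live HEK293 cells with a modified cyclic nucleotide-gated (CNG) channel report intracellular cAMP via membrane-potential dye fluorescence (ex 535/em 590 nm). Endogenous PDE-IV was targeted. Compounds were tested at up to 22.9 uM final; RO 20-1724 100 uM served as control.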
Sequence of 3',5'-cyclic-AMP phosphodiesterase 4B (Homo sapiens) (Q07343 whole entry, looked up): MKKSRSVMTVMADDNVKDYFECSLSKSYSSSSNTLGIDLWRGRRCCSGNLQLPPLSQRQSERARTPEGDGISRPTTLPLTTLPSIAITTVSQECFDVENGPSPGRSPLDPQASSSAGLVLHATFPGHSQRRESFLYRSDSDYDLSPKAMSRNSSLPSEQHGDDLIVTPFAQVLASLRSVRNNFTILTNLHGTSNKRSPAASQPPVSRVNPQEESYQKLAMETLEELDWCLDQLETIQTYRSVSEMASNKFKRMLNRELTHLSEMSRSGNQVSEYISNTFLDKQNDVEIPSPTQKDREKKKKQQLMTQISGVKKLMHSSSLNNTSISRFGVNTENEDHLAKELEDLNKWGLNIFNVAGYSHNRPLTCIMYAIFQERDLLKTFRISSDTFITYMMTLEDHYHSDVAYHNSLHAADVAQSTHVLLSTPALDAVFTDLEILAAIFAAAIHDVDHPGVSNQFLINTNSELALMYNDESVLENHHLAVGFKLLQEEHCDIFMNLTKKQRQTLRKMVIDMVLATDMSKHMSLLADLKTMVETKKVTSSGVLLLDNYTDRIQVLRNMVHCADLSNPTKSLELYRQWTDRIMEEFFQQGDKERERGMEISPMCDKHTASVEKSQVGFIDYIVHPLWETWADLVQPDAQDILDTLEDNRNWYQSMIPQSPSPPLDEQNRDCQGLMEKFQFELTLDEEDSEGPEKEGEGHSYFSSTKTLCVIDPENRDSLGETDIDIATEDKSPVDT

The nature of test [7]: qHTS Assay for Lipid Storage Modulators (AID 1519; calls by dose curve). Conditions: Drosophila S3 cells, BODIPY lipid droplet/cell ratio, laser cytometry, cells loaded with oleic acid; for activity change, negative = inhibition: at 25.7 µM (top of the series). Put shortly: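 Cells seeded at 5,000 per well were treated with compounds over a concentration series and loaded with oleic acid (400 uM, as added). Lipid droplet fluorescence (488 nm excitation, 500-530 nm channel) was read by laser-scanning cytometry and normalized to 20 uM Triacsin C.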

In test [8] the target is Luciferin 4-monooxygenase (Photinus pyralis) (UniProt P08659). In words: Biochemical firefly luciferase enzyme assay for NPC (AID 624030).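 Note: purified P. pyralis luciferase at 10 nM with luciferin and ATP substrate; 0% = DMSO and -100% = full luciferase inhibition by PTC124 control; nearly all actives have a fitted effect of over 70% in size.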 The procedure, abridged: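 Purified P. pyralis luciferase at 10 nM in 50 mM Tris Acetate (final), luminescence read within 5 minutes of enzyme addition to compounds. Activity normalised to PTC124 versus DMSO; concentration-response curves classed by r2, magnitude and activity.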
Sequence of Luciferin 4-monooxygenase (Photinus pyralis) (P08659 whole entry, looked up): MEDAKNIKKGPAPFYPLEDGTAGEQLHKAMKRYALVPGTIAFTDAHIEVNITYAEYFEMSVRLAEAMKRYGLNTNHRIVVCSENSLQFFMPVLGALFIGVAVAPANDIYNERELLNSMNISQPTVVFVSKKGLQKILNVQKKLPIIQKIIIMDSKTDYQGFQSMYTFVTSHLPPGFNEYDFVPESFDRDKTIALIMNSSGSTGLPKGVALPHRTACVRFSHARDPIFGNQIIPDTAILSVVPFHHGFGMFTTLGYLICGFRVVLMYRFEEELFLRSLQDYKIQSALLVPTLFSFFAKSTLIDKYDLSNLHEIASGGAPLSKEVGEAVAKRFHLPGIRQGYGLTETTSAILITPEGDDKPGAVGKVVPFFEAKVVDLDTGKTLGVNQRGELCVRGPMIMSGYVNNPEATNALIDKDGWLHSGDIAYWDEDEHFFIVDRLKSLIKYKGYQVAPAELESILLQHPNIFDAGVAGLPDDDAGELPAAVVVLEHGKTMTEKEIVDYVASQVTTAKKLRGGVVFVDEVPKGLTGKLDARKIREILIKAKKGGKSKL

In test [9] the target is Ubiquitin carboxyl-terminal hydrolase 1 (Homo sapiens) (UniProt O94782). In words: Inhibitors of USP1/UAF1: Pilot qHTS (AID 504865).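 Note: rhodamine fluorescence freed from ubiquitin-rhodamine substrate followed over time; top concentration of the series differs between compounds; % is set by controls: 0 for no effect and ±100 for the full control effect; nearly all actives have a fitted effect of over 35% in size.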 The procedure, abridged: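 1nM USP1/UAF1 + cpd, 15 min RT; start w/ Ub-Rho 150nM final; kinetic FL 480/540 nm, 6 reads q60 s. Buffer 50mM HEPES pH 7.8, 0.5mM EDTA, 1mM TCEP, 0.01% Tween-20, 0.1 mg/ml BSA.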
Sequence of Ubiquitin carboxyl-terminal hydrolase 1 (Homo sapiens) (O94782 whole entry, looked up): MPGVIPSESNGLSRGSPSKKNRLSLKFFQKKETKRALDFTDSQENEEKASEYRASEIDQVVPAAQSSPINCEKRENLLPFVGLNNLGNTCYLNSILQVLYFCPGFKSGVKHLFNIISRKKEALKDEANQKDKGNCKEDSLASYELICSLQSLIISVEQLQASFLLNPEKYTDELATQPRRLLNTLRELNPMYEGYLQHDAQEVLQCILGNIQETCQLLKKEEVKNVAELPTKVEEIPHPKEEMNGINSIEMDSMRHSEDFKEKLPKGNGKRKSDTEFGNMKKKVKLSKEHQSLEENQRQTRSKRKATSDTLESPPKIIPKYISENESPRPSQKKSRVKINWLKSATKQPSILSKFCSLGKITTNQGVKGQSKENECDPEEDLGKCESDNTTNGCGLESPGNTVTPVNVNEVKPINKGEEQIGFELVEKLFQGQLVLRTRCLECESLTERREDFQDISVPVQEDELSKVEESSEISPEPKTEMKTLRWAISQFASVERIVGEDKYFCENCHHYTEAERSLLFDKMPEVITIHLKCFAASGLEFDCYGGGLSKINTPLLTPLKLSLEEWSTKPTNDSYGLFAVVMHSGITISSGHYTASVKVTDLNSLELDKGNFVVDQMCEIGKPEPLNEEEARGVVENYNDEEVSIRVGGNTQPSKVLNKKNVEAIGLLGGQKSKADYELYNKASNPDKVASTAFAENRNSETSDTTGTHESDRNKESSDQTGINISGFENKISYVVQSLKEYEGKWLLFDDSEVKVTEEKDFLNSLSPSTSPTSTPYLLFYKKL
Test [10] can be described thus: NFAT Signaling Pathway (AID 444; active = well fitted curve in either direction with a large enough effect, not every such curve was filed as active;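 note: carbachol stimulus at about its EC50 of 1 µM final; % is set by controls: 0 for no effect and ±100 for the full control effect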). Conditions: Jurkat NFAT-bla M1, carbachol, beta-lactamase ratio, 5 h; at 17.2 µM (top of the series) unless noted. Put shortly:
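Jurkat cells with NFAT-driven β-lactamase reporter and co-expressed M1 receptor, stimulated with carbachol (final 1 uM, ~EC50), compound titration, 5 h at 37 °C. CCF4 loaded 1 h at RT; 460/530 nm ratio gave %activity and AC50.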

For test [11], the target named is ATP-dependent 6-phosphofructokinase (Trypanosoma brucei brucei) (UniProt O15648). In words: qHTS Assay to Find Inhibitors of T. brucei phosphofructokinase: hit validation (AID 492961). The procedure, abridged:
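Compounds titrated; %activity normalized to 0x and 1x enzyme controls, curve-fitted. Readout: ADP-Glo luminescence after 45 min room-temperature reaction of 1.25 nM PFK, 0.1 mM ATP, 0.5 mM F6P, pH 8.0.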

A short description of test [12]: qHTS profiling for inhibitors of Plasmodium falciparum proliferation (AID 504749).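 Note: 0% = DMSO vehicle and full inhibition = artemisinin control; nearly all actives have a fitted effect of over 60% in size.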 Conditions: P. falciparum in erythrocytes, SYBR Green DNA, 72 h. Put shortly: (§1)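 SYBR Green fluorescence (ex 485 nm, em 535 nm) reports parasite DNA after 72 h compound exposure of infected red cells at 0.3% parasitemia, 2.5% hematocrit; signal normalized to 0.29 uM artemisinin and vehicle wells.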

The test system of test [13] is C2A. The description is as above. Conditions: P. falciparum in erythrocytes, SYBR Green DNA, 72 h; series mostly up to 12.8 µM. Put shortly: as §1
Test [14] deals with CP217. Described as above. Conditions: P. falciparum in erythrocytes, SYBR Green DNA, 72 h; series mostly up to 12.8 µM. The procedure, abridged: as §1
In test [15] the test system is CP238. Described as above. Conditions: P. falciparum in erythrocytes, SYBR Green DNA, 72 h; series mostly up to 12.8 µM. The procedure, abridged:
as §1

The test system of test [16] is CP250. The description is as above. Conditions: P. falciparum in erythrocytes, SYBR Green DNA, 72 h; series mostly up to 12.8 µM. The procedure, abridged:
as §1

In test [17] the test system is CP252. The description is as above. Conditions: P. falciparum in erythrocytes, SYBR Green DNA, 72 h; series mostly up to 12.8 µM. The procedure, abridged:
as §1

Test [18] deals with FAB9. Described as above. Conditions: P. falciparum in erythrocytes, SYBR Green DNA, 72 h; series mostly up to 12.8 µM. The procedure, abridged:
as §1

Test [19] has as its system HB3. The test is described as above. Conditions: P. falciparum in erythrocytes, SYBR Green DNA, 72 h; series mostly up to 12.8 µM. Put shortly:
as §1

The subject of test [20] is SC27B. Described as above. Conditions: P. falciparum in erythrocytes, SYBR Green DNA, 72 h; series mostly up to 12.8 µM. Put shortly:
as §1

Where [21] appears, read: measured here: cell count channel max response.
The mark [22] stands for this setting: measured here: lipid channel max response.

Sequence of Glucocorticoid receptor (Homo sapiens) (P04150 whole entry, looked up, the tested form may be a part): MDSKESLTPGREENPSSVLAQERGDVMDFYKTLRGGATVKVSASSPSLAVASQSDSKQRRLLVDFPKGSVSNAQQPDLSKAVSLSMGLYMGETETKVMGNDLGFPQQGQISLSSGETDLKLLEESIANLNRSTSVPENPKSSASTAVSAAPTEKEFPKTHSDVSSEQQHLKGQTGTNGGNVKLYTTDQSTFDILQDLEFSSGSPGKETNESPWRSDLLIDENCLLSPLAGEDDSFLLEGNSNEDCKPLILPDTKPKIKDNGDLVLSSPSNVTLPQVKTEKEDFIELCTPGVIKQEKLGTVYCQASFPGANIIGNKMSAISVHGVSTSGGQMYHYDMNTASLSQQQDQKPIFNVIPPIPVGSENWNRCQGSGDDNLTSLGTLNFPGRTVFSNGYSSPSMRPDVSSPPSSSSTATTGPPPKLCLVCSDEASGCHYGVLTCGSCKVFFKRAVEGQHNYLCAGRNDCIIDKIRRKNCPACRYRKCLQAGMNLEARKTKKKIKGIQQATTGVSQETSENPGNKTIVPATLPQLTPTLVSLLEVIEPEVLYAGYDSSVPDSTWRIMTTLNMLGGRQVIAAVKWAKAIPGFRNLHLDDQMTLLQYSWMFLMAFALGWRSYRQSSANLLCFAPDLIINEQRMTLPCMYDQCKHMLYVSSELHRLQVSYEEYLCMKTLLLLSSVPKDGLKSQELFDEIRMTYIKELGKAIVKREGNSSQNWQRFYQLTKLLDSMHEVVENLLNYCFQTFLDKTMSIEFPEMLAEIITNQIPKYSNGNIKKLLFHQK
Sequence of ATP-dependent 6-phosphofructokinase (Trypanosoma brucei brucei) (O15648 whole entry, looked up): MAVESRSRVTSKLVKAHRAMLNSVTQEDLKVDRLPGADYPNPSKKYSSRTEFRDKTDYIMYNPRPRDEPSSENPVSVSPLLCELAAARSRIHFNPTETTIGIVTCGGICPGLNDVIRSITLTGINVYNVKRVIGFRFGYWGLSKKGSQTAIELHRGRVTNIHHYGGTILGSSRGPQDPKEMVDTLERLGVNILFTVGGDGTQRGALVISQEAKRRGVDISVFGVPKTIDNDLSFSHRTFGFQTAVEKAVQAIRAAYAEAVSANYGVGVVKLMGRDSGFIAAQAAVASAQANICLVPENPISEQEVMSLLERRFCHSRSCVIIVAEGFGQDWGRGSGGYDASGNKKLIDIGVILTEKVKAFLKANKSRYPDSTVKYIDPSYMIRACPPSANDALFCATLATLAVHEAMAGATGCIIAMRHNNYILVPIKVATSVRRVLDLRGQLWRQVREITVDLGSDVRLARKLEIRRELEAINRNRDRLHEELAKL

On to `C[C@@H]1C[C@H](OC(=O)[C@@H](O)c2ccccc2)CC(C)(C)N1C`, for which the call in test [1], in test [2] and in [6] was inactive. For the same compound, the Potency in [3] and in [4] was > 20.6 µM (inactive) throughout. Further, the Potency result in test [5] and in test [8] was “inactive” throughout. The activity change, negative = inhibition in test [7] is -2.91% (inactive). Besides, the max response in [7] (setting [21]) is -2.86%; in test [7] (setting [22]) it was -7.41%.
For `C[C@@]1(O)CCOC(=O)C1`, the call in test [1], in [2] and in [6] was inactive. The Potency in test [3] and in test [4] was > 20.6 µM (inactive) each time. Moreover, the Potency result in test [5] and in test [9] was “inactive” each time. In addition, the activity change, negative = inhibition in test [7] is -1.74% (inactive). Moreover, the max response in test [7] (setting [21]) was -3.45%; in test [7] (setting [22]), -5.01%.
Take `C[C@H]1CS(=O)(=O)CCN1/N=C\c1ccc([N+](=O)[O-])o1`: the compound was called inactive in test [1], in test [2] and in test [11]. Further, the activity change, negative = inhibition is 1.33% (inactive) in [10] and -3.89% (inactive) in test [7]. Besides, the Potency in test [3] and in test [4] was > 20.6 µM (inactive) throughout. The Potency entry in test [5], in [9], in test [8], in test [13], in [14] and in [15] was “inactive” each time. The Potency result in test [16], in test [17], in [18], in test [19] and in [20] was “inactive” each time. Also, the max response was -15.4% in test [7] (setting [21]) and -17.6% in [7] (setting [22]). Besides, the activity, negative = inhibition in test [12] (at 12.8 µM (top of the series), parasite line A) is -17.9% (inactive); in test [12] (at 12.8 µM (top of the series), parasite line B) it was -12.5% (inactive).
Turning to `C=C1c2c(Cl)ccc(O)c2C(O)=C2C(=O)[C@@]3(O)C(O)=C(C(N)=O)C(=O)[C@@H](N(C)C)[C@@H]3[C@@H](O)[C@H]12`, the compound was called inactive in test [1], in test [2], in [6] and in [11]. The activity change, negative = inhibition in test [10] was -26.3% (inactive); in test [7], 1.11% (inactive). Besides, the Potency in [3] and in test [4] was > 20.6 µM (inactive) in each case. Besides, the Potency result in test [5], in test [8], in [15], in test [16], in test [17] and in test [18] was “inactive” in each case. The max response in test [7] (setting [21]) is -8.18%; in [7] (setting [22]), -8.74%.
`CN(C/C=C\c1ccccc1)Cc1cccc2ccccc12`: the compound was called inactive in test [1] and in test [2]. Also, the Potency in test [3] and in [4] was > 20.6 µM (inactive) in each case. The Potency result in [5], in [9], in test [8], in [13], in test [14] and in test [15] was “inactive” in each case. The Potency entry in test [16], in test [17], in [18], in [19] and in [20] was “inactive” each time. Also, in test [7], the activity change, negative = inhibition is -0.644% (inactive). In addition, the max response in test [7] (setting [21]) was -24.2%; in test [7] (setting [22]) it was -23.6%. Besides, the activity, negative = inhibition was 18.6% (inactive) in test [12] (at 28.7 µM (top of the series), parasite line A) and 9.39% (inactive) in [12] (at 28.7 µM (top of the series), parasite line B).
Turning to `c1ccc2c(c1)CCCc1cc(NCCN3CCOCC3)nnc1-2`, the compound was called inactive in test [1] and in [2]. Besides, the Potency in test [3] and in test [4] was > 20.6 µM (inactive) throughout. Further, in test [7], the activity change, negative = inhibition was -1.57% (inactive). Further, the results for the max response in test [7] (setting [21]) and in test [7] (setting [22]) were 0.476% and -2.33%, respectively. The Potency entry in [9] was “inactive”.
